Experiment [1] concerns the target T1, Serine/threonine-protein kinase 17A (Homo sapiens) (UniProt Q9UEE5).
T1 sequence (whole entry): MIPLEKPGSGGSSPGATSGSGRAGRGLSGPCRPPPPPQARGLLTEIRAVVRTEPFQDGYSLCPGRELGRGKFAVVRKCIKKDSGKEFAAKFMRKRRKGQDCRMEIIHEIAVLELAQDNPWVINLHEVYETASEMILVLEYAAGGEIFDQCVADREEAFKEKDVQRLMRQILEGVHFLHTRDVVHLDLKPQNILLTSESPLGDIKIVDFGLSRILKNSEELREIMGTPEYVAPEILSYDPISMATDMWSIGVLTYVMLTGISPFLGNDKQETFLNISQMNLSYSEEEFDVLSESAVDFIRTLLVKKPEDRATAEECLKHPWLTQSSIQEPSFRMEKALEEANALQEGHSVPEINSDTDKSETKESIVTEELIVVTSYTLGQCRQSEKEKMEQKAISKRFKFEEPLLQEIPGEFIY
To be noted: at 10 µM.

For experiment [2], the target named is T2, Dual specificity tyrosine-phosphorylation-regulated kinase 2 (Homo sapiens) (UniProt Q92630).
T2 sequence (whole entry): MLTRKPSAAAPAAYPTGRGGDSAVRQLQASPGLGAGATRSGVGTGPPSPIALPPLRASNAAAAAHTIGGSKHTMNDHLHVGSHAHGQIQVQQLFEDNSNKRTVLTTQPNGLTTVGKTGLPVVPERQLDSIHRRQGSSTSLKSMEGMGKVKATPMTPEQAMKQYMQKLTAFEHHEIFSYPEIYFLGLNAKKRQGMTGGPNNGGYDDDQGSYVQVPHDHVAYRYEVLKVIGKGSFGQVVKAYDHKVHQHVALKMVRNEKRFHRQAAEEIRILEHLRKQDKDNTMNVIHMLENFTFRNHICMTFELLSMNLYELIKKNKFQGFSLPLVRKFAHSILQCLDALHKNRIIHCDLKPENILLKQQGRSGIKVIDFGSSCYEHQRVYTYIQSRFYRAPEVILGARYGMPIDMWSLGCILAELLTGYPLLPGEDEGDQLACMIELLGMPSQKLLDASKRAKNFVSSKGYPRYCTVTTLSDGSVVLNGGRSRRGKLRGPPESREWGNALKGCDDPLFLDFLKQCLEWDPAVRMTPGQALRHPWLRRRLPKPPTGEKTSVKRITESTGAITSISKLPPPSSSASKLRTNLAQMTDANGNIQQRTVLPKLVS
Conditions: at 1 µM.

Experiment [3] addresses T2, Dual specificity tyrosine-phosphorylation-regulated kinase 2 (Homo sapiens). To be noted: at 10 µM.
Experiment [4] deals with T3, Ephrin type-A receptor 1 (Homo sapiens) (UniProt P21709).
T3 sequence (whole entry): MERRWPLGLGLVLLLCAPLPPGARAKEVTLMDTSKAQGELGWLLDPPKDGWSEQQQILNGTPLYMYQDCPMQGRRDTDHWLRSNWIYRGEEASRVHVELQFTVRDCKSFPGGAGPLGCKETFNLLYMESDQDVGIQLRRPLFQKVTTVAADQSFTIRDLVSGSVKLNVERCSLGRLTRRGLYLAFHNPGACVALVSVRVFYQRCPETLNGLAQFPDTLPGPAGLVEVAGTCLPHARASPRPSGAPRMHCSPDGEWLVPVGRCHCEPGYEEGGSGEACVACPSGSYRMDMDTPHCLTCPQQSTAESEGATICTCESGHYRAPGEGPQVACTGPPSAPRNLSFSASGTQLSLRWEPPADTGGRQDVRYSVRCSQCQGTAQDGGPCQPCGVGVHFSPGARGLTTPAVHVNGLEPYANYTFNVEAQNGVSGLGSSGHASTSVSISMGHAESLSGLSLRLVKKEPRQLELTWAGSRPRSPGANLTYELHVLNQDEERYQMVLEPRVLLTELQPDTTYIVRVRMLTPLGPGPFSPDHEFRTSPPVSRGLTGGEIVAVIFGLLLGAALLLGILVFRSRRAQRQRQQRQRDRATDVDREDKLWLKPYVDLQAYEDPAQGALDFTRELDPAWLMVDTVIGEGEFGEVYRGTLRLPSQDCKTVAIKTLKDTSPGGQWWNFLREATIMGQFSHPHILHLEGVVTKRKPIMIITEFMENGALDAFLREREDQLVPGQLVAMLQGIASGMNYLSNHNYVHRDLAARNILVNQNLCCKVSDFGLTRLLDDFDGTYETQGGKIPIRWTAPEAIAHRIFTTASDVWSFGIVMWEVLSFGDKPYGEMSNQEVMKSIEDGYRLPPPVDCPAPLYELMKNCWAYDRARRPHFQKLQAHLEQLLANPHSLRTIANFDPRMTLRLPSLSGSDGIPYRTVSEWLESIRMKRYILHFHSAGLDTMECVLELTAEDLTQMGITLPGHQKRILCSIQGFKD
Conditions: at 1 µM.

Experiment [5] concerns the target T3, Ephrin type-A receptor 1 (Homo sapiens). To be noted: at 10 µM.
Experiment [6] deals with Ephrin type-A receptor 2 (Homo sapiens) (UniProt P29317). Conditions: at 1 µM.
Chain of Ephrin type-A receptor 2 (Homo sapiens) (P29317 whole entry): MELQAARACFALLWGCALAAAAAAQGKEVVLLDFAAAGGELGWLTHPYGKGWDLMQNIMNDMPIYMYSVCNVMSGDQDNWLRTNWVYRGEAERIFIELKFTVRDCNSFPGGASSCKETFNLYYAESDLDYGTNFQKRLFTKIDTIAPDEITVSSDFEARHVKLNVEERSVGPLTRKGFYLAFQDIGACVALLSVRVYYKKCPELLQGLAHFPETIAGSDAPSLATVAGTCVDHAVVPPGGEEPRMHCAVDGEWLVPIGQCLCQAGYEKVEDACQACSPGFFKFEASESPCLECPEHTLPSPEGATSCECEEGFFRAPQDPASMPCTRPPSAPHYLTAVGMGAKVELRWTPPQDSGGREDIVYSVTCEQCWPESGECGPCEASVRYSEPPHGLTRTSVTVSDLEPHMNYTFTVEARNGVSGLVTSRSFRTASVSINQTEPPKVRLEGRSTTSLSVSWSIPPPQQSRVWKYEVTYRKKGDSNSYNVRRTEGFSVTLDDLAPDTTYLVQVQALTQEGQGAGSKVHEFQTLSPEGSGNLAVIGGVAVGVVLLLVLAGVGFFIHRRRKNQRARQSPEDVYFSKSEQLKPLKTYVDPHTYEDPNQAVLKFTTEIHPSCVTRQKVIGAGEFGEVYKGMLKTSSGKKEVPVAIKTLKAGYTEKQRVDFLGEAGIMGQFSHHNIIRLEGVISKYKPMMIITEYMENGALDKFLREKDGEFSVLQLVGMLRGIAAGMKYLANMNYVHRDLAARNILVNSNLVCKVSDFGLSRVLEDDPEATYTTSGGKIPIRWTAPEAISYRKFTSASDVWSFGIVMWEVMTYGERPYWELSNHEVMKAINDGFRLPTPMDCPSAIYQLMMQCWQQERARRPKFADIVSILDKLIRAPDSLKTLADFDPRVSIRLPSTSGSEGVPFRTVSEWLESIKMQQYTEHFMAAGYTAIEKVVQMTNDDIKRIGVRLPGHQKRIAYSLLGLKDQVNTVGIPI
Experiment [7] shares this target. Conditions: at 10 µM.
The target in experiment [8] is T4, Ephrin type-A receptor 3 (Homo sapiens) (UniProt P29320).
T4 sequence (whole entry): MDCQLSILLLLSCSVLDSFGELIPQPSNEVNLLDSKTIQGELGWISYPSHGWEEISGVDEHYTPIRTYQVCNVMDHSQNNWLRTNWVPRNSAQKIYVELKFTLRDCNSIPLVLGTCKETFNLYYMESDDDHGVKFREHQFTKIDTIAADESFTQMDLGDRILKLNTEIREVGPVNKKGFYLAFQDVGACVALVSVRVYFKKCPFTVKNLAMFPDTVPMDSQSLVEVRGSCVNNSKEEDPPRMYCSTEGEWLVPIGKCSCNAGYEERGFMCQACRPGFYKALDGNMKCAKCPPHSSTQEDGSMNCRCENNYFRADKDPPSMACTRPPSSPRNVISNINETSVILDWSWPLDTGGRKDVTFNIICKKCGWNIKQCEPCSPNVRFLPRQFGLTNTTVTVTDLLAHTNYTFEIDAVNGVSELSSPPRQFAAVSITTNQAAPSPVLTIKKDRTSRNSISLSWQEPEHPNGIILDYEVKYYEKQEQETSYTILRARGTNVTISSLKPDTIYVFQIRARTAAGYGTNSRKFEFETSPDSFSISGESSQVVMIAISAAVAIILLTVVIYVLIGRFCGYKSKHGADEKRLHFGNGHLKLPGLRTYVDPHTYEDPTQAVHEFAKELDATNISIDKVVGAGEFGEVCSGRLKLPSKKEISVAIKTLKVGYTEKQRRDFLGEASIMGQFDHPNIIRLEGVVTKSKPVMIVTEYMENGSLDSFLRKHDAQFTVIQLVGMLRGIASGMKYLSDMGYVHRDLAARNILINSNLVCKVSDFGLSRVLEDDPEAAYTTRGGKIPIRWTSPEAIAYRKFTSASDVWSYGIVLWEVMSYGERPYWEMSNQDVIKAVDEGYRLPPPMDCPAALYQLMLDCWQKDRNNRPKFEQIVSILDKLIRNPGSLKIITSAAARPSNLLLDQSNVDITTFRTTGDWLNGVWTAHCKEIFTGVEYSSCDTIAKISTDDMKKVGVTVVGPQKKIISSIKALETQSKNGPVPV
Conditions: at 1 µM.

Experiment [9] has as its target T4, Ephrin type-A receptor 3 (Homo sapiens). To be noted: at 10 µM.
In experiment [10] the target is Ephrin type-A receptor 4 (Homo sapiens) (UniProt P54764). To be noted: at 1 µM.
Chain of Ephrin type-A receptor 4 (Homo sapiens) (P54764 whole entry): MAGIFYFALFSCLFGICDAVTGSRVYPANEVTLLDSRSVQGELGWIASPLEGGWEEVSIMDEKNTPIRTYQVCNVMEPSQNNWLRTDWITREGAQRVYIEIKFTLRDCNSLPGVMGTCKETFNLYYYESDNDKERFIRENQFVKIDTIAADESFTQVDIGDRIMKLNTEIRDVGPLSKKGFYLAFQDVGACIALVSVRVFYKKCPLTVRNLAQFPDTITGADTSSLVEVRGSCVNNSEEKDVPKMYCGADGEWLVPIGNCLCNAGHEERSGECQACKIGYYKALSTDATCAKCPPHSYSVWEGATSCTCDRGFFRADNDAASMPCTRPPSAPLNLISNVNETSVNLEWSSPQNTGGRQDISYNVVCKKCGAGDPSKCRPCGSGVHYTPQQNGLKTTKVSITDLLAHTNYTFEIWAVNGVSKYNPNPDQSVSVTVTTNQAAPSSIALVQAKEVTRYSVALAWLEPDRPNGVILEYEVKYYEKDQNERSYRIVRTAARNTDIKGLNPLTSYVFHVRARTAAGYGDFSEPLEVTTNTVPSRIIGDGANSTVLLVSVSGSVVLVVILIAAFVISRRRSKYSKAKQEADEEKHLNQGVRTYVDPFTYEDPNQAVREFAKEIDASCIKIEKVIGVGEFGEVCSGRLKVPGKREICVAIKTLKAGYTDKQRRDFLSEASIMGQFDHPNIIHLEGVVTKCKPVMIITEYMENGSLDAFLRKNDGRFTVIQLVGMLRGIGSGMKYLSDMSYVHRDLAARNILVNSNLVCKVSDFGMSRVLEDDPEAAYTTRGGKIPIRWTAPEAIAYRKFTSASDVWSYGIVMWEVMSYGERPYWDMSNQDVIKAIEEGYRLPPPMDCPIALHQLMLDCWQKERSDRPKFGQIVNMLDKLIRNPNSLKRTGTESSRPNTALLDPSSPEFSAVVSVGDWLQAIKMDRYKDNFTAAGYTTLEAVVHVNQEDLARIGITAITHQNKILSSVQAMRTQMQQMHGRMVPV
The target is the same in experiment [11]. Conditions: at 10 µM.
Experiment [12] deals with Ephrin type-A receptor 5 (Homo sapiens) (UniProt P54756). Conditions: at 1 µM.
Chain of Ephrin type-A receptor 5 (Homo sapiens) (P54756 whole entry): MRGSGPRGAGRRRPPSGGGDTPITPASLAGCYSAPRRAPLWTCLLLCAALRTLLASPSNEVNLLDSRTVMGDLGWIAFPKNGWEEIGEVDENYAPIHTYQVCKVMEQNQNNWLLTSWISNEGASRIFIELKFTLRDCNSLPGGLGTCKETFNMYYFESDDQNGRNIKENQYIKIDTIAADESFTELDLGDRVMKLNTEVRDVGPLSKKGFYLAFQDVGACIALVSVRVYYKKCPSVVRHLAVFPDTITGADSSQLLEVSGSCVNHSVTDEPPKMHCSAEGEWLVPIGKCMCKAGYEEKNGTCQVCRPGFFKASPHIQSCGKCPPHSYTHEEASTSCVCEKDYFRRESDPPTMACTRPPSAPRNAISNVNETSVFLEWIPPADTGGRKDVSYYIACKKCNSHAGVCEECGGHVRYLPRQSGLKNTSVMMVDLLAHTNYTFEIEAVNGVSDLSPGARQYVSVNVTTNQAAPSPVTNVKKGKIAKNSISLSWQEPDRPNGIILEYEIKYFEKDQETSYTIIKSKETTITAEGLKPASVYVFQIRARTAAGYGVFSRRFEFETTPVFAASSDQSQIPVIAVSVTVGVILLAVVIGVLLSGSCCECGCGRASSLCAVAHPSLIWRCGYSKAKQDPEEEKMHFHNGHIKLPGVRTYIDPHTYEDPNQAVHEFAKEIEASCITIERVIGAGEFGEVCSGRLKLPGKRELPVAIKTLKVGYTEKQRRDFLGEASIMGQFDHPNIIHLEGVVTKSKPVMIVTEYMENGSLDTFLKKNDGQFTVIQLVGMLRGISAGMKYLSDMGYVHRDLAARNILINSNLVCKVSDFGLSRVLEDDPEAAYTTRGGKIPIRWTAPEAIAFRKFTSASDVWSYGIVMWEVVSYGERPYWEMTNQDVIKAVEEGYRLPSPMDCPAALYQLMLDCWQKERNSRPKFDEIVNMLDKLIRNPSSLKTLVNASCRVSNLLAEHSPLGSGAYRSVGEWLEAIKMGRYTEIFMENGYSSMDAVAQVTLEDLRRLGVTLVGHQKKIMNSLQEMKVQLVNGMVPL
Experiment [13] has the same target. To be noted: at 10 µM.
The target of experiment [14] is Ephrin type-A receptor 7 (Homo sapiens) (UniProt Q15375). To be noted: at 1 µM.
Chain of Ephrin type-A receptor 7 (Homo sapiens) (Q15375 28-998 limits assumed): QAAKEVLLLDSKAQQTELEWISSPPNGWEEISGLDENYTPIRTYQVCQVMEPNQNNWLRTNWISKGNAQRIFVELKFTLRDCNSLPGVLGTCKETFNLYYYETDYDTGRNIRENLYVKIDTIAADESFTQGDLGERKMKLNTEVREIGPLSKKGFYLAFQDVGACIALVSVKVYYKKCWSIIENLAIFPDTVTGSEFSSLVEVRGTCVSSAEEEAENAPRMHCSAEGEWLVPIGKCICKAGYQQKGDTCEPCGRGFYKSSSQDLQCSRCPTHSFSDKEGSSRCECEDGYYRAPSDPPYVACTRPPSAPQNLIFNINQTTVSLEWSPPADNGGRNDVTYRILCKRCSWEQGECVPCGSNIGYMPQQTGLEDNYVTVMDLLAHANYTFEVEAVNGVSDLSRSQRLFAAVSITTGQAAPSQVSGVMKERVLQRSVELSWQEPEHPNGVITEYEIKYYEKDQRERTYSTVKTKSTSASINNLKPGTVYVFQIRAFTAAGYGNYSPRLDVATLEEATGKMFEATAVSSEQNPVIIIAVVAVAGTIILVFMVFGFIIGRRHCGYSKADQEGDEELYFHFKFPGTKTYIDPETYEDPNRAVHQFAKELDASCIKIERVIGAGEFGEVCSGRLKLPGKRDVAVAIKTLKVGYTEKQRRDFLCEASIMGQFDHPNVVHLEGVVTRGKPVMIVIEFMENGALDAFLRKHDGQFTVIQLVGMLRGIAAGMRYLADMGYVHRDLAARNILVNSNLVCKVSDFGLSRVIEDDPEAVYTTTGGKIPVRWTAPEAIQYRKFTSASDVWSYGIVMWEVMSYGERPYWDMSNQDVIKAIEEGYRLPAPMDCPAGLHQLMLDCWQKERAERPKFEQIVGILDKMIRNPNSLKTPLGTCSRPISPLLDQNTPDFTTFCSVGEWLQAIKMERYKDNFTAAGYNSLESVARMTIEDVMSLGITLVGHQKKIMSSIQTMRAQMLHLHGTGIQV
The target is the same in experiment [15]. Conditions: at 10 µM.
Experiment [16] has as its target T5, Ephrin type-A receptor 8 (Homo sapiens) (UniProt P29322).
T5 sequence (whole entry): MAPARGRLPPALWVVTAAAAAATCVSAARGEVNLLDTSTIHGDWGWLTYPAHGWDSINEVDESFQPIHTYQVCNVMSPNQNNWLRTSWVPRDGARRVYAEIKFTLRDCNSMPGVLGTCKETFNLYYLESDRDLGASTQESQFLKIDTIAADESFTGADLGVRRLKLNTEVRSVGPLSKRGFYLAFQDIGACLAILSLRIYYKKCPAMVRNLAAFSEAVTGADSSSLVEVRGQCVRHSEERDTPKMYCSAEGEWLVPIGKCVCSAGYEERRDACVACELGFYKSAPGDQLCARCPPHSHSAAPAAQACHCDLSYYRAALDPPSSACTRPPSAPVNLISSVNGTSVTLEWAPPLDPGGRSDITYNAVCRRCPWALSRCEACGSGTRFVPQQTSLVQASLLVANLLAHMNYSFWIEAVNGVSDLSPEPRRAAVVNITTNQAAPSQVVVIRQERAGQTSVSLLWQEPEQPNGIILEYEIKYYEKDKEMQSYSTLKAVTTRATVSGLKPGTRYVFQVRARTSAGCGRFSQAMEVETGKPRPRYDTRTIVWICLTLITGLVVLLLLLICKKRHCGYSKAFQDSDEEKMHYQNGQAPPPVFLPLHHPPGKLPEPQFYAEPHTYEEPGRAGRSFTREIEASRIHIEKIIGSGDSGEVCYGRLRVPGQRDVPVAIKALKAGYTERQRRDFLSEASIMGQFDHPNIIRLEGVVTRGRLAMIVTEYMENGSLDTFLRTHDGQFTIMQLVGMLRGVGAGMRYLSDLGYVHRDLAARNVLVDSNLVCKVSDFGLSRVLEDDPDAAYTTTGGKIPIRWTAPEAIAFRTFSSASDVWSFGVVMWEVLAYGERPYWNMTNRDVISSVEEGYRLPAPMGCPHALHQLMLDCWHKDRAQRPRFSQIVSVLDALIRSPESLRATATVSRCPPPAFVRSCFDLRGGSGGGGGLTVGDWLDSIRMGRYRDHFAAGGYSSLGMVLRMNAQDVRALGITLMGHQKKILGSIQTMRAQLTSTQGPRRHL
To be noted: at 1 µM.

Experiment [17] has as its target T5, Ephrin type-A receptor 8 (Homo sapiens). To be noted: at 10 µM.
The target in experiment [18] is T6, Ephrin type-B receptor 1 (Homo sapiens) (UniProt P54762).
T6 sequence (whole entry): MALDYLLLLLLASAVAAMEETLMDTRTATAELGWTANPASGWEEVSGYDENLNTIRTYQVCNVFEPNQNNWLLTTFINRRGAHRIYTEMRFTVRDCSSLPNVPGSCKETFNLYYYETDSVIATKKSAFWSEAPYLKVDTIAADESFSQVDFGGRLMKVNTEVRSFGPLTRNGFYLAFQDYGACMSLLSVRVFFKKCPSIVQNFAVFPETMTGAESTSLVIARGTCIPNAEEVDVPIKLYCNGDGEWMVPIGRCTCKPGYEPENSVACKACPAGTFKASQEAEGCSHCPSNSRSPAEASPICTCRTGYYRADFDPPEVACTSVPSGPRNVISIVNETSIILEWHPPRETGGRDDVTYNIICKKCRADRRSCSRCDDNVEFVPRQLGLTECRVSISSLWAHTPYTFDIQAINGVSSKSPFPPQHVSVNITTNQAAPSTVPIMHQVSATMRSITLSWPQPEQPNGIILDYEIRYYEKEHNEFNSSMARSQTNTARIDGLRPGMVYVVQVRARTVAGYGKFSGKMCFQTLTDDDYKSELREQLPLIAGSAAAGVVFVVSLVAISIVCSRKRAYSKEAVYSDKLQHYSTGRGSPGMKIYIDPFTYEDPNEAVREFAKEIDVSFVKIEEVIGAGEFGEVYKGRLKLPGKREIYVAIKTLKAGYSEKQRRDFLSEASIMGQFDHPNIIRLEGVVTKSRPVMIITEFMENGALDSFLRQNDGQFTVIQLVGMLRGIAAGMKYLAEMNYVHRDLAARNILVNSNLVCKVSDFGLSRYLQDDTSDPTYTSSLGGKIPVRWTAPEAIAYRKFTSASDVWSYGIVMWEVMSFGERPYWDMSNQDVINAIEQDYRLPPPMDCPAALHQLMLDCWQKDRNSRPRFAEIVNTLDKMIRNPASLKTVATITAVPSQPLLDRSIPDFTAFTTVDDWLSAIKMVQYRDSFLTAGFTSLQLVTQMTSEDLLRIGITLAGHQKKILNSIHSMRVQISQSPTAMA
Conditions: at 1 µM.

A word on the residual activity: it is the signal under treatment as a percentage of the control signal. Regarding `CO[C@H]1[C@@H](OC)C[C@H](C)[C@@H](OC)C2=CC(=O)C=C(NC(=O)/C(C)=C/C=C/[C@H](OC)[C@@H](OC(N)=O)/C(C)=C/[C@@H]1C)C2=O`, the residual activity in experiment [1] amounted to 88%; in experiment [2], 95%; in experiment [3] it was 101%; in [4], 94%; in experiment [5], 102%; in [6] it was 105%. The residual activity in experiment [7] is 113%; in [8], 101%; in [9] it was 85%; in experiment [10], 110%; in experiment [11] it was 112%; in experiment [12] it was 107%. Moreover, the residual activity in experiment [13] stood at 95%; in experiment [14] it was 95%; in [15], 96%; in [16], 96%; in experiment [17] it was 105%; in experiment [18], 109%.
For the compound `Cc1cccc(-c2[nH]c(C(C)(C)C)nc2-c2ccc3c(c2)OCO3)n1`, the residual activity in [2] is 94%; in experiment [3] it was 104%; in experiment [4] it was 90%; in experiment [5], 106%; in [9] it was 96%; in [14] it was 98%. The residual activity is 94% in experiment [15], 99% in [16] and 105% in [17].
As to `Cc1cc2ncc(-c3ccccc3)nc2cc1C`, the residual activity in experiment [1] is 95%; in [2], 85%; in experiment [3], 105%; in experiment [4], 96%; in experiment [5], 105%; in experiment [6] it was 109%. Besides, the residual activity in experiment [7] worked out at 97%; in experiment [8], 103%; in experiment [9] it was 92%; in experiment [14] it was 99%; in experiment [15], 93%; in experiment [16], 97%. Further, the residual activity in experiment [17] came to 98%; in [18], 106%.
Turning to `C[C@@H](N)[C@H]1CC[C@H](C(=O)Nc2ccncc2)CC1`, the residual activity worked out at 67% in experiment [1]; 101% in [2]; 91% in experiment [3]; 101% in experiment [4]; 96% in experiment [5]; 96% in [6]. Further, the residual activity in experiment [7] was 98%; in [8], 103%; in [9] it was 97%; in [10], 95%; in [12] it was 84%; in experiment [14] it was 96%. Further, the residual activity was 90% in [15], 105% in experiment [16], 108% in [17] and 101% in experiment [18].

Values taken from ChEMBL document CHEMBL2218924, “A broad activity screen in support of a chemogenomic map for kinase signalling research and drug discovery” (Biochem J, 2013).
